# PubChem BioAssay
# Where “and” joins values, the source holds several entries; their conditions need not be identical. Identical values can stand only once. Calls of active or inactive are those of the source. Unless noted, no stated cut-off is given here; in the data, active means inhibition above about 80%; inactive means the rest.
# Legend:
# [1] = LFS_MB_P medulloblastoma growth inhibition, cell-based, chromothripsis tumors, cisplatin or BGB combos (AID 1671449); details: LFS_MB_P medulloblastoma cells;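 further: cells exposed for 96 hours; 0% = vehicle DMSO and 100% = killing by high DMSO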
# [2] = HDN33 neuroblastoma growth inhibition, cell-based, chromothripsis tumors, cisplatin or BGB combos (AID 1671450); details: HDN33 neuroblastoma cells, stronger effect = higher value;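 further: cells exposed to compound for four days; 0% = vehicle DMSO and 100% = cell killing by high DMSO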
# [3] = ICB984 medulloblastoma cell growth inhibition, synergistic combos for chromothripsis tumors, cisplatin or BGB combos (AID 1671451; call rule not given here;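 further: cells exposed for 96 hours before readout; 0% = vehicle DMSO and 100% = killing by high DMSO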); details: ICB984 medulloblastoma cells, drug combinations, stronger effect = higher value
# [4] = LFS_MB_1R medulloblastoma cell growth inhibition, synergistic combos for chromothripsis tumors, cisplatin or BGB combos (AID 1671452); details: LFS_MB_1R medulloblastoma cells, stronger effect = higher value;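 further: cells exposed for 96 hours before readout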
# [5] = HTB85 osteosarcoma cell growth inhibition, synergistic combos for chromothripsis tumors, BGB or cisplatin IC20 combos (AID 1671453); details: HTB85 osteosarcoma cells, drug combinations, stronger effect = higher value;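 further: cells exposed for 96 hours before readout; 0% = vehicle DMSO and 100% = high DMSO killing control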
# [6] = CRL2098 osteosarcoma cell growth inhibition, synergistic combos for chromothripsis tumors, BGB or cisplatin IC20 combos (AID 1671454); details: CRL2098 osteosarcoma cells, drug combinations, stronger effect = higher value;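 further: cells exposed for 96 h before readout; 0% = vehicle DMSO and 100% = killing by high DMSO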
# [7] = HD-MB03 medulloblastoma cell growth inhibition, synergistic combos for chromothripsis tumors, BGB or cisplatin IC20 combos (AID 1671455; in the data active means inhibition above about 83%;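 further: 0% = vehicle DMSO and 100% = high DMSO as cytotoxic control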); details: HD-MB03 medulloblastoma cells, stronger effect = higher value
# [8] = UWB1.289 ovarian carcinoma cell growth inhibition, synergistic combos for chromothripsis tumors, BGB or cisplatin combos (AID 1671456); details: UWB1.289 ovarian carcinoma cells, stronger effect = higher value;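 further: cells exposed to compound for four days; 0% = vehicle DMSO and 100% = killing by high DMSO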
# [9] = LFS_MB_2R medulloblastoma cell growth inhibition, synergistic combos for chromothripsis tumors, cisplatin combos (AID 1671457); details: LFS_MB_2R medulloblastoma cells, stronger effect = higher value;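 further: cells exposed to compound for four days before readout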
# [10] = MDA-MB-436 breast carcinoma cell growth inhibition, synergistic combos for chromothripsis tumors, BGB or cisplatin combos (AID 1671458; call rule not given here;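 further: cells exposed for 96 hours; 0% = vehicle DMSO and 100% = killing by high DMSO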); details: MDA-MB-436 breast carcinoma growth inhibition, drug combinations, stronger effect = higher value
# [11] = UWB1.289_BRCA1 ovarian cancer growth, cell-based, BGB or cisplatin combinations (AID 1671459); details: UWB1.289 BRCA1 ovarian carcinoma, drug combinations, stronger effect = higher value
# [12] = human astrocyte viability loss, single and combined drugs, cytotoxicity control for chromothriptic childhood tumor combination screen, cell-based, BGB or cisplatin IC20 combos (AID 1671460); details: Human astrocytes, drug combinations, stronger effect = higher value;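 further: cells exposed to compounds for 96 hours before viability readout; 0% = vehicle and 100% = killing control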
# [13] = growth inhibition of BT084 medulloblastoma cells, cell-based, ICGC_MB145, cisplatin and BGB IC40 combos (AID 1671461); details: drug combinations, stronger effect = higher value;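 further: cells exposed to drugs for 96 hours; 0% = vehicle DMSO and 100% = high DMSO full killing control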
# [14] = growth inhibition of RCMB18 medulloblastoma cells, cell-based, cisplatin and BGB IC40 combos (AID 1671462); details: stronger effect = higher value;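 further: cells exposed to compound for four days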
# [15] = growth inhibition of CRL1545 osteosarcoma cells, cell-based, cisplatin and BGB IC20 combos (AID 1671464); details: stronger effect = higher value;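 further: cells exposed to compound for 96 hours before readout; 0% = vehicle DMSO and 100% = high DMSO killing control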
# [16] = measured here: combination with BGB IC40, at 0.05 µM
# [17] = measured here: combination with cisplatin, at 5 µM, stronger effect = higher value
# [18] = measured here: with BGB IC20 combination, at 0.5 µM
# [19] = measured here: with cisplatin IC20 combination, at 0.5 µM
# [20] = measured here: combination with cisplatin, at 0.5 µM
# [21] = measured here: combination with cisplatin, at 5 µM
# [22] = measured here: with cisplatin IC20, at 5 µM
smiles,measurement,setting,value
O=C(CCSc1nc2ccccc2c(=O)[nH]1)NC1CCC(c2nnc(-c3ccccc3)o2)CC1 (stereo not drawn),inhibition,"[1]; at 0.5 µM, stronger effect = higher value",-18.8% (inactive)
same,inhibition,"[1]; measured here: combination with BGB IC20, at 0.005 µM",-14.4%
same,inhibition,"[1]; measured here: combination with BGB IC40, at 0.005 µM",-25.3%
same,inhibition,[1]; [16],-55.5%
same,inhibition,"[1]; measured here: combination with cisplatin, at 0.5 µM, stronger effect = higher value",-16.2%
same,inhibition,[1]; [17],-49.7%
same,inhibition,"[2]; BGB combo, at 5 µM",11.8%
same,inhibition,[2]; at 0.5 µM,16.1% (inactive)
same,inhibition,"[2]; cisplatin combo, at 5 µM",29.6%
same,inhibition,[2]; [18],8.27%
same,inhibition,[2]; [19],21.3%
same,inhibition,"[2]; single agent, at 5 µM",32.4%
same,inhibition,"[3]; BGB IC20 combo, at 0.005 µM",-2.22%
same,inhibition,"[3]; BGB IC40 combo, at 0.005 µM",-49.4%
same,inhibition,"[3]; BGB IC40 combo, at 0.05 µM",-27.2%
same,inhibition,[3]; at 0.5 µM,-25.5% (inactive)
same,inhibition,"[3]; cisplatin combo, at 0.05 µM",-31.8%
same,inhibition,"[3]; cisplatin combo, at 0.5 µM",-22.3%
same,inhibition,"[3]; cisplatin combo, at 5 µM",-10.9%
same,inhibition,"[3]; measured here: 5 uM single agent, at 5 µM",-18.3%
same,inhibition,[4]; at 0.5 µM,-14.6% (inactive)
same,inhibition,[4]; [16],6.03%
same,inhibition,[4]; [20],-5.82%
same,inhibition,[4]; [21],-21.2%
same,inhibition,[5]; at 0.5 µM,2.93% (inactive)
same,inhibition,"[5]; measured here: with BGB IC20, at 0.5 µM",-9.32%
same,inhibition,"[5]; measured here: with BGB IC20, at 5 µM",-14.4%
same,inhibition,"[5]; measured here: with cisplatin IC20, at 0.5 µM",5.46%
same,inhibition,[5]; [22],-13.6%
same,inhibition,"[5]; single agent, at 5 µM",0.754%
same,inhibition,[6]; at 0.5 µM,-30.9% (inactive)
same,inhibition,"[6]; measured here: combination with BGB at IC20, at 0.5 µM",-25.3%
same,inhibition,"[6]; measured here: combination with cisplatin at IC20, at 0.5 µM",-55.1%
same,inhibition,[7]; at 0.5 µM,5.94% (inactive)
same,inhibition,"[7]; measured here: combo with BGB at IC20, at 0.5 µM",-6.25%
same,inhibition,"[7]; measured here: combo with cisplatin at IC20, at 0.5 µM",23%
same,inhibition,[8]; at 0.5 µM,10.2% (inactive)
same,inhibition,"[8]; measured here: inhibition with BGB combination, at 0.05 µM",-3.32%
same,inhibition,"[8]; measured here: inhibition with cisplatin combination, at 0.05 µM",13%
same,inhibition,[9]; at 0.5 µM,-3.45% (inactive)
same,inhibition,[9]; [20],-13.5%
same,inhibition,[9]; [21],-4.17%
same,inhibition,[10]; at 0.5 µM,4.84% (inactive)
same,inhibition,"[10]; measured here: BGB combination, at 0.5 µM",-2.01%
same,inhibition,"[10]; measured here: BGB combination, at 5 µM",-13.2%
same,inhibition,"[10]; measured here: cisplatin combination, at 0.5 µM",5.45%
same,inhibition,"[10]; measured here: cisplatin combination, at 5 µM",-2.11%
same,inhibition,"[11]; BGB combination, concentration series, at 5 µM",9.22%
same,inhibition,[11]; at 0.5 µM,8.17% (inactive)
same,inhibition,"[11]; cisplatin combination, concentration series, at 5 µM",-16.8%
same,inhibition,[12]; at 0.5 µM,41.8% (inactive)
same,inhibition,"[12]; measured here: combo with BGB IC20, at 0.5 µM",31.3%
same,inhibition,"[12]; measured here: combo with cisplatin IC20, at 0.5 µM",43.3%
same,inhibition,[13]; at 0.5 µM,-6.61% (inactive)
same,inhibition,"[13]; cisplatin combination, at 0.5 µM",-27.5%
same,inhibition,"[13]; cisplatin combination, at 5 µM",2.51%
same,inhibition,"[13]; measured here: BGB IC40 combination 0.05 uM, at 0.05 µM",-56.9%
same,inhibition,"[13]; single agent, at 5 µM",-15.2%
same,inhibition,[14]; at 0.5 µM,-4.49% (inactive)
same,inhibition,"[14]; cisplatin combo, at 5 µM",16.1%
same,inhibition,"[14]; measured here: BGB IC40 combination, at 0.05 µM",-6.16%
same,inhibition,[14]; [20],22.5%
same,inhibition,"[14]; single agent, at 5 µM",-14.1%
same,inhibition,[15]; at 0.5 µM,-21.1% (inactive)
same,inhibition,[15]; [18],-27%
same,inhibition,[15]; [19],-20%
same,inhibition,"[15]; single agent, at 0.05 µM",24.5%
same,inhibition,"[15]; single agent, at 5 µM",-45%
COc1cccc2c1C(=O)c1c(O)c3c(c(O)c1C2=O)CC(O)(C(=O)CO)CC3OC1CC(N)C(O)C(C)O1 (stereo not drawn),inhibition,[1]; [17],118% and 119% and 108%
same,inhibition,"[2]; single agent, at 5 µM",99.7% and 99.6%
same,inhibition,[5]; at 0.5 µM,98.7% (active) and 98.9% (active) and 98.5% (active)
same,inhibition,[5]; [22],99.4% and 99.6% and 99.7%
same,inhibition,"[15]; single agent, at 5 µM",99.7% and 99.6% and 99.8%
